Screening results (PubChem BioAssay)
In the library only some 19% were active in any assay of this set; here they are far more common.
TDP1 cell CPT: growth inhibition of DT40 Tdp1-/-;hTDP1 cells with camptothecin (screen for TDP1 inhibitors) | chicken DT40 Tdp1-/-;hTDP1 cells + 20 nM CPT, ATP luminescence, 48 h | Potency, µM (doses to about 46.2 µM), most hits filed as inhibitors | 420,000 tested, 12% active; also: nearly all actives have a fitted effect of over 55% in size
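Cell growth measured by CellTiter-Glo luminescence after a minimum 48 h, 37 C compound exposure with 20 nM CPT in Tdp1-knockout DT40 cells stably expressing hTDP1, seeded 400/well; qHTS titration format.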
IL-1B inflam inh: inflammasome signaling inhibition, IL-1 beta readout; activity change, % at 57.5 µM; THP-1 LPS/ATP IL-1B secretion, AlphaLISA, 16 h; active compounds read low; 360,000 tested, 4.7% active; in the data active = activity change below about -50%; inconclusive = mostly about -30% to -49%
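Secreted IL-1B measured by AlphaLISA bead assay after 16 h compound exposure of THP-1 cells; compounds (final up to 57.5 uM) added 1 h before LPS (250 ng/mL) and ATP (1.25 mM) stimulation; lower signal means less secretion.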
TDP1 inh: TDP1 (human) enzyme inhibition. AID 485290. Q9NUW8. 350,000 tested, 0.28% active. Potency, µM (doses to about 130 µM), actives largely listed as inhibitors. recombinant TDP1, AlphaScreen DNA substrate cleavage; also: nearly all actives have a fitted effect of over 40% in size
Target sequence (Q9NUW8 whole entry, looked up): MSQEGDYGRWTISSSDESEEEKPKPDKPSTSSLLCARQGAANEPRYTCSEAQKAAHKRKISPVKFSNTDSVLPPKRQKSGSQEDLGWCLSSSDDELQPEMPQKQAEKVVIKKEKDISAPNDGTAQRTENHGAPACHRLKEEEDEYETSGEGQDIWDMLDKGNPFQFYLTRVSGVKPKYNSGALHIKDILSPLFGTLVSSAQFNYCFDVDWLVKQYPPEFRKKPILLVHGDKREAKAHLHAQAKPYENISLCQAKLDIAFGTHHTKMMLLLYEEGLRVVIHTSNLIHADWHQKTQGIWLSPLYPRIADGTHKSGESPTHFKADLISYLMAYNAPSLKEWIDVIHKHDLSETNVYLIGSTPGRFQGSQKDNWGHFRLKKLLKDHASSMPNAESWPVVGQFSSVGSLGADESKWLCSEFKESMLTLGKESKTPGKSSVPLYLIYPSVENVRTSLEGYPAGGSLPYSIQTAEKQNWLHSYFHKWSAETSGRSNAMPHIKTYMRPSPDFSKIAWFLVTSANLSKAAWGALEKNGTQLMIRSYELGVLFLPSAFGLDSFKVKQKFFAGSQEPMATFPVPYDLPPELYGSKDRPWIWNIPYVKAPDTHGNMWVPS
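Compounds were preincubated with Tdp1 (1 nM final) for 15 min at room temperature before substrate (15 nM final) started a 5 min reaction; beads (10 ug/ml final) were then added for 10 min before AlphaScreen detection.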
TDP1 cell noCPT: qHTS for Inhibitors of human tyrosyl-DNA phosphodiesterase 1 (TDP1): qHTS in cells in absence of CPT. AID 686978, 2013. DT40 Tdp1-/- hTDP1 cells, no CPT, ATP luminescence, 48 h. Potency, µM (series often up to 46.2 µM), hits mostly inhibitors. 420,000 tested, 15% active; also: nearly all actives have a fitted effect of over 55% in size
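A cellular qHTS used chicken DT40 cells lacking endogenous Tdp1 but carrying stably transfected human TDP1. Compounds were applied without camptothecin, and cell growth kinetics were judged by ATP-dependent luminescence after ≥48 hr.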
TGFb SMAD3 inh: inhibitors of TGF-b signaling. Potency, µM (doses to about 46.1 µM), usual class: inhibitors. 410,000 tested, 1.2% active. HepG2 CAGA-GFP TGF-b/SMAD3 reporter, GFP fluorescence, 18 h; TGF-beta stimulated, 500 pg/mL final; also: nearly all actives have a fitted effect of over 65% in size
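Inhibition of TGF-beta-driven CAGA-GFP reporter expression in HEPG2 cells is measured by cellular GFP fluorescence after 18 h stimulation with 500 pg/mL recombinant TGF-beta in 1% FBS medium at 37 degrees C.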
HepG2 tox: kills HepG2 cells in TGF-b inhibitor counter-screen; HepG2 CAGA-GFP viability, ATP luminescence, 18 h; Potency, µM (doses to about 46.1 µM), actives largely listed as cytotoxic; 410,000 tested, 0.76% active
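HepG2 CAGA-GFP cells (1000/well, DMEM with 1% FBS) received compound, then TGF-beta at 500 pg/mL final, and were incubated 18 hours at 37 degrees C. Viability was read by CellTiter-Glo luminescence. Media-only wells were set as complete cell-killing and DMSO as no toxicity.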
Numbers stand for hits; n = inactive; u = inconclusive; x = no result given; [ ] = another dose, or the depositor's remark. Unless noted, calls follow the shape of the dose curve; as a rule, active = well fitted curve in the direction sought with a large enough effect; inconclusive = small, poorly fitted or top-dose-only effect, or another doubt; inactive = no such curve, though single readings can be large; an effect the other way counts as inactive or inconclusive.

SMILES | TDP1 cell CPT | IL-1B inflam inh | TDP1 inh | TDP1 cell noCPT | TGFb SMAD3 inh | HepG2 tox
O=C1c2ccccc2C(=O)N1c1cnc2ccccc2c1 | x | x | n | x | x | x
Cc1ccc(N(C)S(=O)(=O)c2ccc3[nH]cc(C(=O)O)c(=O)c3c2)cc1C | n | x | n | n | n | n
CCCn1c(C(C)Nc2nc(-c3ccc(Cl)c([N+](=O)[O-])c3)cs2)nc2ccccc21 (centres undefined) | 23µM | n | x | u | u | n
C=CCn1c(C)cc(-c2csc(NC(=O)C3CCN(c4ncnc5sc(C)c(C)c45)CC3)n2)c1C | u | n | x | 20.6µM | n | n
O=C1CC[C@H](O)CCN1[C@H](CSc1ccccc1)Cc1ccccc1 | u | n | x | u | n | n
CSc1ccc(Cn2c(C)c(C(=O)NCc3ccc(F)cc3)sc2=O)cc1 | 23µM | u | x | u | n | n
CCOc1ccc2nc(N3CCC(C(=O)N4CCN(c5ccccn5)CC4)CC3)sc2c1 | 5.8µM | n | n | 6.51µM | n | n
Cc1ccc(CCNC(=O)c2cc3sccc3n2Cc2ccc(F)cc2)cc1 | n | x | n | u | n | n
Cc1cc(NC(c2cccnc2)c2c(C)[nH]c3ccccc23)no1 (centres undefined) | u | n | n | u | u | n
NCCOB(c1ccccc1)c1ccccc1 | u | x | u | 16µM | x | x
O=c1cc(Nc2ccc3c(c2)OCCO3)[nH]c(=O)n1-c1ccc(Br)cc1 | u | n | n | u | u | n
COc1ccc(OC)c(S(=O)(=O)NCC(c2ccco2)N2CCc3ccccc3C2)c1 (centres undefined) | u | n | x | u | n | n
CCOC(=O)COn1c(=O)c(-c2ccccc2)[n+]([O-])c2ccccc21 | n | n | x | n | n | n
O=C(CCN1CCCCC1)c1ccc2c(c1)OCO2 | 7.3µM | n | n | 10µM | u | n
O=C(N/N=C/c1cccs1)c1cc(C2CC2)nc2ccccc12 | 3.66µM | n | n | 2.91µM | n | n
CN1C(=O)Cc2cc(S(=O)(=O)Nc3ccc(Cl)cc3)ccc21 | n | n | n | n | n | n
O=[N+]([O-])c1ccc(N/N=C/c2cn(Cc3ccc(F)cc3)c3ccccc23)nc1 | u | n | n | u | n | n
Cc1ccc(O)c(-c2[nH]ncc2C(=O)c2ccc(Cl)cc2)c1 | n | -86 | x | n | n | n
Nc1c(C(=O)Nc2ccccc2)c2nc3ccccc3nc2n1CCCN1CCOCC1 | u | -77.9 | n | u | u | 14.1µM
O=C(c1ccc(F)c(S(=O)(=O)N2CCOCC2)c1)N1CCN(c2ncccn2)CC1 | n | n | n | n | n | n
Cc1ccc(C)c(N2CCN(S(=O)(=O)c3cc(-c4cc(C)no4)ccc3C)CC2)c1 | u | x | n | 16µM | u | n
Cc1ccc(C)c(N2CCN(C(=O)CC3Sc4ccccc4NC3=O)CC2)c1 (centres undefined) | 18.4µM | n | n | 16.4µM | u | n
C[C@H]1Cc2c(-c3ccccc3)nc3c(c2CO1)CN(S(=O)(=O)c1ccc(C#N)cc1)CC3 | x | x | n[12.3 µM] | x | x | x
Cc1ccc(C(CC(=O)N2CCOCC2)c2ccco2)cc1 (centres undefined) | 16µM | u | n | u | n | n
CCC1CCCCN1CCCNC(=O)Cn1ncc2c(C)n(Cc3ccccc3Cl)c(C)c2c1=O (centres undefined) | 18µM | n | x | 18µM | n | n
SMILES | TDP1 cell CPT | IL-1B inflam inh | TDP1 inh | TDP1 cell noCPT | TGFb SMAD3 inh | HepG2 tox
O=C1SC(SC(=Nc2ccccc2)Nc2ccccc2)C(=O)N1c1ccccc1 (centres undefined) | 14.6µM | n | n | u | n | n
NCCC[C@@H](CC(=O)N[C@@H]1CCNC[C@H]1C(=O)N[C@H](CC(=O)N[C@@H](CCC(=O)O)CC(=O)O)Cc1c[nH]c2ccccc12)NC(=O)C[C@H](CO)NC(=O)[C@@H]1CCCC[C@H]1N | x | x | n | x | x | x
C=CC(=O)Nc1ccc(Nc2nc(NC3CCC(N(C)C)CC3)nc3c2ncn3C(C)C)cc1 (centres undefined) | 0.33µM | -109 | n | 0.41µM | 0.63µM | n
C=CCn1c(=O)c(C(=O)NCCc2ccccc2)c(O)c2ccccc21 | 21µM | n | x | u | n | n
CCOC(CCn1c(SCC(=O)NC2CCCC2)nc2ccccc2c1=O)OCC | u | n | n | u | n | n
C=CCn1c(N)c(C(=O)Nc2cccc(C)c2)c2nc3ccccc3nc21 | n | -60.8 | n | n | n | n
O=C(NCCN1C(=O)S/C(=C\c2ccc(F)cc2)C1=O)c1cccc(S(=O)(=O)N2CCOCC2)c1 | 23µM | n | n | 16µM | u | n
Cc1ccc(CNC(=O)c2ccc3nc4[nH]c5ccccc5c4nc3c2)cc1 | x | x | n | x | x | x
COc1ccc(C)cc1Nc1c2c(nc3nc(-c4cccs4)nn13)CCCC2 | n | x | n | n | n | n
COc1cc(N=CC2=C(O)c3ccccc3C2=O)cc(OC)c1 | n | n | n | n | n | n
O=C1[C@H]2[C@@H](c3ccccc3)N[C@]3(CCCN(Cc4ccc(F)cc4)C3=O)[C@H]2C(=O)N1Cc1ccccc1 | u | n | x | 16.4µM | n | n
COc1cc(-c2cc(OC)c3c(C)oc(C)c3c(=O)c2)ccc1OC(=O)c1ccccc1C | 5.2µM | x | n | 8.2µM | n | n
O=C(CCC(=O)N1CCN(c2ccc(Cl)c(Cl)c2)CC1)c1ccccc1 | 20.6µM | n | n | 18.4µM | u | n
CCOC(=O)C1Nc2ccc(Br)cc2C2C=CCC12 (centres undefined) | u | n | x | 20.6µM | u | n
CCn1cc(C(=O)N2CCN(c3ccc(F)cc3)CC2)c(=O)c2cc(S(=O)(=O)N3CCOCC3)ccc21 | n | x | n | n | u | n
FC(F)(F)c1ccccc1Cc1c(-c2cccc(Br)c2)nc2c3ccccc3ccn12 | n | n | x | n | u | n
C=CCn1c(=O)c(C(=O)NCc2ccc(Cl)cc2)c(O)c2ccccc21 | u | n | n | 23µM | n | n
S=c1[nH]nc(-c2cc(-c3ccccn3)nc3ccccc23)o1 | u | n | n | u | n | n
Cc1ccc(NC(=O)CSc2nc3ccc(NC(=O)c4ccco4)cc3s2)c(C)c1 | 16.4µM | x | n | 7.31µM | u | n
Cc1ccc(C)c(CN2C(=O)c3ccccc3S(=O)(=O)c3ccc(C(=O)Nc4cc(F)ccc4F)cc32)c1 | x | x | n | x | n | n
N#Cc1ccsc1NC(=O)CCc1ccccc1 | u | n | n | 20.6µM | n | n
